Rows were chosen to be rich in hits. Some 4.6% of all compounds tested hit in one or more screens of this group.
TRHR PAM = TRH receptor (human) allosteric enhancement; P34981; TRHR cells, fluo-8 calcium fluorescence, EC20 TRH enhancement; enhancement, % at 2 µM; 360,000 compounds, 0.66% hits; AID 493056; in the data active = enhancement above about 30%; also: 0% is about no effect
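TRHR-expressing cells loaded with fluo-8 calcium dye were read kinetically (ex 480/em 530) during compound addition, then stimulated with an EC20 of TRH (10 nM final). Enhancement of the Gq-mediated intracellular calcium response was scored.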
D1 ag = activates the human D1 dopamine receptor; P21728; 360,000 compounds, 1% hits; activation, % at 2 µM; HEK293 T-REx D1 cells, calcium flux, agonist mode; also: 0% is about no effect
Target sequence (P21728 whole entry, looked up): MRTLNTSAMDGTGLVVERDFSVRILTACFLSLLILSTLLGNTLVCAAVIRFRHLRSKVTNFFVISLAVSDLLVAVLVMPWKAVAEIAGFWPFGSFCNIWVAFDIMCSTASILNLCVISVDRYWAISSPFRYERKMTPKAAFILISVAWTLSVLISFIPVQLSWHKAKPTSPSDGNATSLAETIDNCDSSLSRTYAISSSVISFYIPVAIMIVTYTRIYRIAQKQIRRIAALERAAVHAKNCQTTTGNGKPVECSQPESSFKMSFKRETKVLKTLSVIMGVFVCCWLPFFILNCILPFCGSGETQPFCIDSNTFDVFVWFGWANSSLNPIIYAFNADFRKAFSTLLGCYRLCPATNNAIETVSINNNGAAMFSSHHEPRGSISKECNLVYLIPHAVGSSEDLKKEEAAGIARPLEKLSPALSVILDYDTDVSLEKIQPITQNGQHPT
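Inducible HEK293 T-REx D1 cells, force-coupled to calcium signalling, were plated at 4000 cells/well with tetracycline and held overnight at 30 C. After no-wash calcium dye loading, compound-evoked calcium rise over 180 s flagged agonists.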
D1 PAM = enhances dopamine response at the human D1 receptor; P21728; HEK293 TREx D1 cells, calcium flux, dopamine EC20 potentiation; AID 504651; potentiation, % at 10 µM; 360,000 compounds, 0.036% hits; in the data active = potentiation above about 30%; also: 0% is about no effect
TRHR ag = agonists of human TRH receptor; P34981; TRHR cells, calcium flux fluo-8, FDSS agonist mode; activation, % at 2 µM; 360,000 compounds, 0.18% hits; AID 493084; also: 0% is about no effect
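Agonist-mode FDSS calcium read (Ex 480/Em 530, 1 s cycles) in 1536-well TRHR cells with fluo-8 dye, after 10-cycle baseline and 23 nL compound addition; TRH at EC20 (10 nM final) added afterwards for the enhancer phase.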
D1 antagonist = antagonists of human D1 dopamine receptor | 360,000 compounds, 3.2% hits | activity change, negative = inhibition, % at 10 µM | AID 504652 | P21728 | HEK293 TREx D1 cells, calcium flux, dopamine EC80; hits give low values; in the data active = activity change below about -30%; also: % is scaled to controls: 0 for no effect and ±100 for the full control effect
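After overnight tetracycline induction at 30 C, force-coupled D1 HEK293 cells took up a no-wash calcium dye at room temperature. Compounds were added and monitored 180 s, and the response to EC80 dopamine was then recorded.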
Numbers without * were called inactive; . = no result shown. Rule as the data show it, unless noted: active = activation above about 30%; inactive = the rest.

SMILES	TRHR PAM	D1 ag	D1 PAM	TRHR ag	D1 antagonist
COC(=O)c1cc(S(=O)(=O)NCc2ccccc2OC)cn1C	-1	10	-9	0	-48*
O=C(CSc1ncc2c(n1)-c1cc(Cl)ccc1N(Cc1ccccc1)S2(=O)=O)Nc1ccc(F)cc1F	6	4	4	1	33
O=C(Nc1cccc(-c2nc3ccccc3s2)c1)c1cc(-n2cnnc2)ccc1Cl	-8	3	-5	0	-6
COc1ccc(S(=O)(=O)N2CCOCC2)cc1C(=O)N(C)Cc1ccccc1F	-5	1	-7	0	2
Cc1nn(-c2ccccc2)c(C)c1/C=C/C(=O)OCC(=O)Nc1ccc(C(N)=O)cc1	4	1	5	0	-16
O=C(NC(=S)N1CCCCC1)c1cccnc1	-20	0	-7	0	-34*
O=C(O)CC1Sc2ccccc2NC1=O (stereo unspecified)	2	2	4	0	-15
NS(=O)(=O)c1ccc(NC(=S)N2CCN(c3ccccc3Cl)CC2)cc1	22	5	-8	1	-40*
O=C(COC(=O)c1cc[n+]([O-])cc1)Nc1ccc(SC(F)F)cc1	2	2	-3	1	-34*
COC(C(=O)Nc1ccc(NC(=O)C(OC)c2ccccc2)cc1)c1ccccc1 (stereo unspecified)	-3	5	-1	3	-25
COc1ccc(NC(=S)Nc2ccc(N)c([N+](=O)[O-])c2)cc1	2	1	-6	0	-15
O=C(O)Cc1ccc(O)c(F)c1	-1	3	-4	0	12
CC12CCC(C(=O)N(c3ccc(Cl)cc3)C1=O)C2(C)C (stereo unspecified)	-3	1	-6	0	-8
CC(C)(C)c1ccc(/C=N/NC(=O)C2CCCC2)cc1	-1	2	-6	0	-47*
O=C(Oc1ccc([N+](=O)[O-])cc1)c1cncc(Br)c1	-3	7	-7	2	0
CCOc1ccc2nc(SCC(=O)c3ccccc3)sc2c1	-13	22	2	4	-43*
O=C(C[n+]1ccc(Cc2ccccc2)cc1)Nc1ccccc1	-9	0	1	0	-2
O=C(CN1C(=O)CC(c2ccc(F)cc2)=Nc2ccccc21)NCc1ccccc1Cl	-3	3	2	1	-46*
CCc1c(C)sc(NC(=O)c2cc(C(C)C)on2)c1C#N	-7	9	3	0	-32*
Cc1c2ccccc2nc2c(F)c(N(C)C)c(F)c(F)c12	4	62*	-4	40*	-5
CCN1C(=O)c2ccccc2S(=O)c2ccc(C(=O)NCc3ccc(C)cc3)cc21 (stereo unspecified)	11	1	2	0	-7
Clc1ccc2[nH]c3c(c2c1)CNCC3	38*	8	-25	1	-48*
Cc1cc([N+](=O)[O-])nn1CC(=O)NNC(=S)Nc1ccc([N+](=O)[O-])cc1	-5	2	-2	-1	44
CCN(CC)c1ccc(NC(=O)CN2CCN(c3nc(C)cc(C)n3)CC2)cc1	6	13	0	-1	-33*
COCCn1cnc2c(c1=O)c1nc3ccccc3nc1n2/N=C/c1ccc(OC)c(OC)c1	-7	2	4	-1	-6
SMILES	TRHR PAM	D1 ag	D1 PAM	TRHR ag	D1 antagonist
O=c1c(S(=O)(=O)c2ccccc2)cn(Cc2ccccc2)c2cc(N3CCCC3)c(F)cc12	2	0	-2	0	12
COc1ccc(CNC(=O)COC(=O)CO/N=C(\C)c2ccc3c(c2)OCO3)cc1	8	-1	-6	-1	-33*
COC(=O)c1ccc(S(=O)(=O)NC(C)(C)C)n1C	-5	2	1	0	-37*
Cn1nnnc1SCCCNCc1cc(Br)ccc1OCc1ccccc1	-1	39*	-1	0	-25
CCOC(=O)C1=C(O)/C(=C/c2ccc(OCC(=O)O)c(OC)c2)SC1=Nc1ccc(OC)cc1	3	3	-1	1	-4
CCOCCCNC(=O)C(Cc1ccccc1)NS(=O)(=O)c1ccc2c(c1)c(=O)n(C)c(=O)n2C (stereo unspecified)	7	-4	-1	0	-2
Cc1nc(-c2ccc(F)cc2)sc1CCNC(=O)c1cccs1	16	10	-3	-1	-64*
COC(=O)c1ccccc1-c1c2ccc(=N)cc-2oc2cc(N)ccc12	-18	507*	-5	198*	-56*
COc1ccc(NS(=O)(=O)c2cc(N/C(=N\S(=O)(=O)c3ccccc3)c3ccc(F)cc3)ccc2Cl)cc1	-1	8	0	1	-38*
NNC(=O)C=C1CCN(c2ncc(C(F)(F)F)cc2Cl)CC1	2	2	2	0	8
Cc1ccc(C)c(C(=O)COC(=O)c2ccccc2N2C(=O)C3C4CCC(C4)C3C2=O)c1 (stereo unspecified)	17	15	-5	-1	-42*
O=C(Nc1cccnc1)c1ccc(COc2cc(Cl)ccc2Cl)o1	-2	12	-5	0	-7
Nc1ccc(Sc2cnn(-c3ccccc3)c(=O)c2Cl)cc1	36*	4	-2	-2	-13
CCc1ccc(NC(=O)C2CCN(c3nc(-c4ccc(OC)cc4)no3)CC2)cc1	18	0	-1	0	-2
CC1CN(c2oc(-c3ccccc3Cl)nc2C#N)CC(C)O1 (stereo unspecified)	9	1	-1	0	-7
Cc1cc(=O)n(Cc2ccccc2)c2c1c(C)nn2C	12	5	-5	0	-12
Cc1cccc(CS(=O)(=O)c2ncc(Cl)c(C(=O)NCc3ccccc3)n2)c1	-14	2	-6	-1	-32*
O=C(CN1C(=O)c2cccnc2C1=O)c1ccccc1	7	-1	-7	0	-31*
CC(=O)c1ccc(NC(=O)/C=C/c2ccc(C)cc2)cc1	-3	4	-5	0	-9
COc1ccc(N(C(=O)c2ccccc2C)S(=O)(=O)c2cccs2)cc1	-11	12	-5	1	-16
Cc1cc2cc(C(c3nnnn3C3CCCC3)N(Cc3cccnc3)Cc3ccco3)c(=O)[nH]c2cc1C (stereo unspecified)	-8	3	0	0	-39*
CCO[C@@H]1OC(C(N)=O)=C[C@H](c2coc3ccccc3c2=O)[C@H]1CCCO	-3	4	-6	0	6
FC(F)(F)c1nc(Sc2ncccc2C(F)(F)F)n[nH]1	2	3	-8	0	-9
Cc1oc(-c2ccccc2)cc1C(=O)NC1CCN(Cc2ccccc2)CC1	4	3	-16	0	-85*

Assay outcomes (PubChem BioAssay)
